Laboratory results as given in PubChem BioAssay.
Where “and” joins values, the source holds several entries; their conditions need not be identical. Identical values can stand only once. Calls of active or inactive are those of the source. Unless noted, no rule for the calls is given here.

Key:
[1] = liver-stage malaria parasite growth inhibition, primary screen, cell-based, HepG2, luciferase luminescence, HepG2 viability (AID 624349; in the data active = parasite load remaining mostly below about 12%, no sharp cut-off; inactive = mostly above about 10%;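 also: 100% = mean of DMSO negative control wells on the same plate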); settings: P. berghei liver stage in HepG2, luciferase luminescence, concentration not given here; parasite load remaining: stronger effect = lower value; viability: measured here: HepG2 viability without parasites
[2] = Cy5 fluorescence interference with SSB-bound oligo, artefact control for HCV NS3 helicase inhibitor project, biochemical, NIH Clinical Collection, E. coli SSB (AID 743268)
[3] = tested on: Hepatitis C virus NS3 helicase; assay: HCV NS3 helicase inhibitors, primary screen, biochemical, fluorescence polarization, NIH Clinical Collection (AID 743270); settings: NS3 helicase binding to Cy5-dT15 DNA, stronger effect = higher value, concentration not given here
[4] = biological target: Single-stranded DNA-binding protein (Escherichia coli (strain K12)) (UniProt P0AGE0); assay: E. coli SSB displacement from DNA, counter-screen for HCV NS3 helicase inhibitor project, biochemical, fluorescence polarization, NIH Clinical Collection (AID 743271; in the data active = inhibition above about 28%); settings: stronger effect = higher value, concentration not given here
[5] = fluorescence interference in NS3h assay format, artefact control for HCV NS3 helicase inhibitor project, biochemical, NIH Clinical Collection (AID 743272); settings: fluorescence interference counterscreen, stronger effect = lower value;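 also: HCV NS3 helicase with a Cy5 labelled single stranded DNA probe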
[6] = stimulators of nuclear beta-catenin in C2C12, primary screen, imaging, WNT3A-conditioned medium, mouse C2C12, NPC library (AID 1117326; in the data active = nuclear beta-catenin stimulation mostly above about 4.2%, no sharp cut-off; inactive = mostly below about 10%); settings: stronger effect = higher value
[7] = stimulators of insulin release from INS-1E, primary screen, cell-based, 5 mM glucose, NPC library (AID 1117329;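 active = compound raises insulin release from rat beta cells at 5 mM glucose, no numeric limit stated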); settings: rat INS-1E insulin secretion, at 10 µM, stronger effect = higher value
[8] = growth inhibition of GSK3B-pretreated HCT116 cells – cell-based, CellTiter-Glo, 0.2 to 20 µM (AID 1117336;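 active = compounds lowering colon cancer cell viability after pretreatment blocking the GSK3B kinase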); settings: HCT116 viability after GSK3B inhibitor, at 20 µM, stronger effect = higher value
[9] = inhibition of endothelial tube formation, primary screen, imaging, VEGF stimulated, CD31 staining, tube area, NPC library (AID 1117340;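 active = compound that reduces growth-factor-driven endothelial tube area in a mixed cell culture, no cutoff stated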); settings: VEGF-stimulated ADSC/ECFC co-culture, at 10 µM, stronger effect = higher value
[10] = glucagon-like peptide 1 release enhancers, primary assay, NCI-H716 cell line, NPC library (AID 1117341;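 active = compound raises GLP1 secretion from the human gut endocrine cells, with no numeric limit stated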); settings: NCI-H716 cells, at 10 µM, stronger effect = higher value
[11] = HCT116 colon cancer cell growth inhibition, primary screen, CellTiter-Glo luminescence, NPC library (AID 1117342;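 active = compounds that lower survival of HCT116 colon cancer cells in the luminescence readout, no numeric limit stated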); settings: at 20 µM (top of the series)
[12] = CellTiter-Glo luminescent readout of SW480 viability loss, NPC library primary (AID 1117343;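 active = compounds that lower viability of the colon cancer cells in the luminescence readout, with no numeric limit stated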); settings: CellTiter-Glo luminescence; at 20 µM (top of the series)
[13] = decreased DLD-1 cellular survival, CellTiter-Glo luminescent readout, NPC compound collection, primary HTS (AID 1117346;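 active = compounds that lower survival of DLD-1 colon cancer cells in the luminescence readout, no cutoff given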); settings: DLD-1 viability, CellTiter-Glo luminescence; at 20 µM (top of the series)
[14] = biological target: 6-phosphogluconate dehydrogenase, decarboxylating (Homo sapiens) (UniProt P52209); assay: 6PGD enzyme inhibitors, primary screen, biochemical, human, recombinant enzyme, NADPH absorbance (AID 1159550;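 active = at least 20% inhibition of 6-phosphogluconate dehydrogenase activity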); settings: recombinant 6PGD, NADPH absorbance 341 nm; at 10 µM; stronger effect = higher value
6-phosphogluconate dehydrogenase, decarboxylating (Homo sapiens), sequence (P52209 whole entry, looked up): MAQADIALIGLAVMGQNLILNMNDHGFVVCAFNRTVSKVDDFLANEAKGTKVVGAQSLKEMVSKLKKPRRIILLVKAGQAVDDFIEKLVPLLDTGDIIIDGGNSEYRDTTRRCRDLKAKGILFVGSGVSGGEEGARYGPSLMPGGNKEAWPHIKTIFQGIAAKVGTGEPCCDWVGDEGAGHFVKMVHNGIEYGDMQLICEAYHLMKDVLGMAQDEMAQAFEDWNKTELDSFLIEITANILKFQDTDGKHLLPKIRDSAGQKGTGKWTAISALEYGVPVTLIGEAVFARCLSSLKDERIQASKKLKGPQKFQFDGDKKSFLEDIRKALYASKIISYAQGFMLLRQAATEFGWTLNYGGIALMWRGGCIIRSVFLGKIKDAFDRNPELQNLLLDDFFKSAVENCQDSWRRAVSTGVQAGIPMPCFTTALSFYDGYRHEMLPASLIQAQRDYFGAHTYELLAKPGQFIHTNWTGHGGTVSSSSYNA

[15] = sensitizers of A549 cells to miR-34 induction, primary screen, imaging, A549 dox-inducible miR-34, nuclei and caspase counts (AID 1347080;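 active = compounds whose cell count with miR-34 switched on is under 0.7 times the count with it off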); settings: A549 miR-34 inducible, Hoechst nuclei count, 48 h
[16] = biological target: NAD(+) hydrolase SARM1 (Homo sapiens) (UniProt Q6SZW1); assay: SARM1 TIR NADase inhibitors, cell lysate, NAD-Glo luminescence (AID 1508614;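 active = compound whose remaining NAD level is above about 45 nM, limit read from the data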;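 also: higher remaining NAD means stronger inhibition of SARM1 NADase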); settings: SAM-TIR HEK293T lysate NADase, at 1 µM, stronger effect = higher value
NAD(+) hydrolase SARM1 (Homo sapiens), sequence (Q6SZW1 whole entry, looked up, the tested form may be a part): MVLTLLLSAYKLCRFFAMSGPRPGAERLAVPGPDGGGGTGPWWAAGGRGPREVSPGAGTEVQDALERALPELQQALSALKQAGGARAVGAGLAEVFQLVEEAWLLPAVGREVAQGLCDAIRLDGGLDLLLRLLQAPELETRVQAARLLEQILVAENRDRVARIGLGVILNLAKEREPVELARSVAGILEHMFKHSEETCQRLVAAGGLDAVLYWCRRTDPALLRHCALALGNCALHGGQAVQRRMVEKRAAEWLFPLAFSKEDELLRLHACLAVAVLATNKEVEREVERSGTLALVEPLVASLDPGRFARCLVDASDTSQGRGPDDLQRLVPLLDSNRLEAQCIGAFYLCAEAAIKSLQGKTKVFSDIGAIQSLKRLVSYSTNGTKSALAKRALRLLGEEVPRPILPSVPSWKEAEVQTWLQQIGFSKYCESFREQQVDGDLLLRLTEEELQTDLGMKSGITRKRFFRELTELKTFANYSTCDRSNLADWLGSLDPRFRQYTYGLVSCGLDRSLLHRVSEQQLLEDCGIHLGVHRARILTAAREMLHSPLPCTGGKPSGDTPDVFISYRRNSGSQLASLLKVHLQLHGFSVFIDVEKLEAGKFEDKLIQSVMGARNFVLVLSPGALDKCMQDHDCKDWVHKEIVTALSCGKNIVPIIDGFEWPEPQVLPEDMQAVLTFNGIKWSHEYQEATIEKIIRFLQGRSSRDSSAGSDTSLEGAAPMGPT

[17] = biological target: Mitogen-activated protein kinase 7 (Homo sapiens) (UniProt Q13164); assay: ERK5 transactivation activators in reporter cells, primary screen, cell-based, HTS (AID 1508626;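 active = luciferase signal above three times the same-plate solvent-only control wells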;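 also: luciferase driven by Gal4-ERK5 fusion binding five Gal4 sites before minimal TATA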); settings: HeLa Gal4-ERK5 transactivation, 18 h, at 5 µM, stronger effect = higher value
Mitogen-activated protein kinase 7 (Homo sapiens), sequence (Q13164 whole entry, looked up, the tested form may be a part): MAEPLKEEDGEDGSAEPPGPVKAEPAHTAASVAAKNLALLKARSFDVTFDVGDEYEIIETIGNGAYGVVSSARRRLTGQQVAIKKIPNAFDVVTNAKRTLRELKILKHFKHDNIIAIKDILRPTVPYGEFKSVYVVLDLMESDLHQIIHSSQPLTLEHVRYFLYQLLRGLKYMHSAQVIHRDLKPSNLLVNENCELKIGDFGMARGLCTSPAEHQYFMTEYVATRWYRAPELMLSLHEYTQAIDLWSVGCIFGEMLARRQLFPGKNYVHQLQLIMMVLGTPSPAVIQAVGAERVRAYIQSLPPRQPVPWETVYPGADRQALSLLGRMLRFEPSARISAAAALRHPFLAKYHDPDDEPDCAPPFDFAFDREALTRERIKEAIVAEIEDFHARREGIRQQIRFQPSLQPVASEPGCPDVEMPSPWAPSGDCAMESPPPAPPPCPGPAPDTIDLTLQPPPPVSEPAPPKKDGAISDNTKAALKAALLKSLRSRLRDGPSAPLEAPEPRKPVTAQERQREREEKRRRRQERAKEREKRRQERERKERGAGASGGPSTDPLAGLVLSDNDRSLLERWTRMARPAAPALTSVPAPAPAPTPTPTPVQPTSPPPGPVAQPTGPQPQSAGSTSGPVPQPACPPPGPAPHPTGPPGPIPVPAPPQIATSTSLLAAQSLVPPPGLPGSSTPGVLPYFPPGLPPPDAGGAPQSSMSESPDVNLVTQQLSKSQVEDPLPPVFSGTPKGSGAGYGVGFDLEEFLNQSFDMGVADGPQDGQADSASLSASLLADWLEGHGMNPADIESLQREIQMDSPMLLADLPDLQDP

F380Y = assay: modulators of BK channel variants, profiling panel, selectivity assay, cell-based, U2OS BacMam, thallium flux, beta subunits (AID 1259406;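 active = thallium flux through the channel raised or lowered by more than 3 SD from vehicle-only wells, actives on both sides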;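 also: initial slope of Thallos dye fluorescence rise after thallium is added; log ratio against the mean of 0.3% DMSO vehicle wells on the same plate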); settings: at 30 µM
[18] = survival rescue of mitochondrial mutant cells in low glucose, primary screen, MELAS cybrids, Rieske KO mouse fibroblasts, CellTiter-Glo (AID 1508586;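 active = mean z-score across replicates of 1.96 or higher in either the MELAS or the Rieske mutant cell line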;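 also: z relative to plate mean and SD of compound and empty wells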)
[19] = differential killing of epithelial or mesenchymal cells, primary screen, imaging, PC-3E GFP, TEM4-18 mCherry, co-culture (AID 1345086;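 active = compounds killing one labelled cell type while sparing the other, by normalised counts and ratio limits, not self-fluorescent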;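 also: cells exposed to compound for 72 h before imaging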;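 as to red/green cell ratio (normalised): normalised mesenchymal count divided by normalised epithelial count so high means epithelial killing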); settings: imaging cell counts, at 1 µM
[20] = stronger effect = lower value, cell number ratio, induced over uninduced
[21] = measured here: relative caspase fold change +Dox/-Dox
[22] = measured here: total cells with miR-34 induction, stronger effect = lower value
[23] = measured here: total cells without miR-34 induction
[24] = MELAS cybrid survival, CellTiter-Glo 48 h, stronger effect = higher value
[25] = Rieske KO mouse fibroblast survival, CellTiter-Glo 72 h

C[C@]12CCC(=O)C=C1CC[C@@H]1[C@@H]2[C@@H](O)C[C@@]2(C)[C@H]1CC[C@]2(O)C(=O)COC(=O)CCC(=O)O
inactive: parasite load remaining [1] 82.9% | fluorescence ratio [2] 0.99 | inhibition [3] -1.36% | inhibition [4] -0.48% | fluorescence ratio [5] 1 | nuclear beta-catenin stimulation ([6]; at 10 µM) 0.9% | insulin secretion stimulation [7] 1.4% | viability decrease [8] 0.2% | tube area decrease [9] 5.6% | GLP1 secretion stimulation [10] -1.5% | inhibition of viability [11] 6.6% | viability decrease (inhibition) [12] -13.6% | viability decrease (inhibition) [13] 13.1% | inhibition [14] 1.94% | fold change [15, 20] 0.985 | remaining NAD [16] 10 nM | luciferase signal [17] 96 AU | log fold change Tl+ flux (F380Y) 0.0328
105%: viability [1]
3%: nuclear beta-catenin stimulation ([6]; stimulation, at 2 µM)
7270: cell count [15, 23]
1.65: fold change [15, 21]
7160: cell count [15, 22]

C[C@H]1C[C@@H]2[C@H]([C@@H](O)C[C@@]3(C)[C@H]2CC[C@]3(O)C(=O)CO)[C@@]2(C)C=CC(=O)C=C12
inactive: fluorescence ratio [2] 1.07 | inhibition [3] -1.36% | inhibition [4] 1.81% | fluorescence ratio [5] 1.04 | nuclear beta-catenin stimulation ([6]; at 10 µM) -1.3% | insulin secretion stimulation [7] 2.2% | viability decrease [8] -8.4% | tube area decrease [9] -6.1% | GLP1 secretion stimulation [10] 1% | inhibition of viability [11] 2.5% | viability decrease (inhibition) [12] 3.7% | viability decrease (inhibition) [13] -5% | inhibition [14] 12.4% | fold change [15, 20] 0.959 and 0.809 and 0.808 | z-score [18, 24] 0.0891 and -0.0037 | remaining NAD [16] 10 nM | luciferase signal [17] 100 AU | log fold change Tl+ flux (F380Y) 0.00302
0.739 and 1.35 and 1.33: fold change [15, 21]
-0.286 and 1.09: z-score [18, 25]
7490 and 7930 and 7360: cell count [15, 23]
0%: nuclear beta-catenin stimulation ([6]; stimulation, at 2 µM)
7180 and 6410 and 5950: cell count [15, 22]

CC(=O)OCC[N+](C)(C)C
-0.06 and -0.687: z-score [18, 25]
inactive: fluorescence ratio [2] 1.03 | inhibition [3] -0.45% | inhibition [4] 0.29% | fluorescence ratio [5] 1.01 | nuclear beta-catenin stimulation ([6]; at 10 µM) 0.6% | insulin secretion stimulation [7] 0.3% | viability decrease [8] -38.1% | tube area decrease [9] 19.9% | GLP1 secretion stimulation [10] -5.3% | inhibition of viability [11] 10.1% | viability decrease (inhibition) [12] 2.1% | viability decrease (inhibition) [13] -14.9% | inhibition [14] 14.7% | red/green cell ratio (normalised) ([19]; actives lie on both sides, counts scaled to control wells, 1 = unselective) 1.07 | z-score [18, 24] -0.299 and 0.505 | remaining NAD [16] 10 nM | luciferase signal [17] 60 AU | log fold change Tl+ flux (F380Y) 0.0119
1.22: normalised cell number ([19]; measured here: epithelial PC-3E GFP cell survival)
1.3: normalised cell number ([19]; measured here: mesenchymal TEM4-18 mCherry cell survival)
2.2%: nuclear beta-catenin stimulation ([6]; stimulation, at 2 µM)

Nc1nc2ncc(CNc3ccc(C(=O)N[C@@H](CCC(=O)O)C(=O)O)cc3)nc2c(=O)[nH]1
-0.293: z-score [18, 25]
10800 and 8990 and 11200: cell count [15, 22]
inactive: fluorescence ratio [2] 0.95 | inhibition [3] -2.27% | inhibition [4] 11% | fluorescence ratio [5] 0.92 | nuclear beta-catenin stimulation ([6]; at 10 µM) 0.8% | insulin secretion stimulation [7] 2.4% | viability decrease [8] -64.4% | tube area decrease [9] 16.7% | GLP1 secretion stimulation [10] -1.5% | inhibition of viability [11] -2.33% | viability decrease (inhibition) [12] 6.4% | viability decrease (inhibition) [13] -8.5% | inhibition [14] -0.853% | fold change [15, 20] 0.937 and 0.906 and 0.91 | z-score [18, 24] 0.332 | remaining NAD [16] 10 nM | luciferase signal [17] 188 AU | log fold change Tl+ flux (F380Y) -0.0861
11600 and 9920 and 12300: cell count [15, 23]
1.68 and 0.997 and 3.41: fold change [15, 21]
0.5%: nuclear beta-catenin stimulation ([6]; stimulation, at 2 µM)

CC[C@H](C)C(=O)O[C@H]1C[C@H](O)C=C2C=C[C@H](C)[C@H](CC[C@@H](O)C[C@@H](O)CC(=O)O)[C@H]21
0.983: fold change [15, 21]
9270: cell count [15, 23]
-1.06: z-score [18, 25]
-0.3%: nuclear beta-catenin stimulation ([6]; stimulation, at 2 µM)
inactive: parasite load remaining [1] 98.4% | fluorescence ratio [2] 1.01 | inhibition [3] -3.56% | inhibition [4] -3.18% | fluorescence ratio [5] 1 | nuclear beta-catenin stimulation ([6]; at 10 µM) -0.7% | insulin secretion stimulation [7] 0.2% | viability decrease [8] -15.6% | tube area decrease [9] 22% | GLP1 secretion stimulation [10] -3.6% | inhibition of viability [11] 12.4% | viability decrease (inhibition) [12] 2.3% | viability decrease (inhibition) [13] 5.1% | inhibition [14] -4.46% | fold change [15, 20] 0.972 | z-score [18, 24] -0.583 | remaining NAD [16] 10 nM | luciferase signal [17] 36 AU | log fold change Tl+ flux (F380Y) -0.00852
9020: cell count [15, 22]
77.5%: viability [1]

Cn1c(=O)c2[nH]cnc2n(C)c1=O
inactive: inhibition [3] 0.45% | inhibition [4] -2.76% | fluorescence ratio [5] 1 | nuclear beta-catenin stimulation ([6]; at 10 µM) 1.1% | insulin secretion stimulation [7] 0.2% | viability decrease [8] 0.3% | tube area decrease [9] -10.1% | GLP1 secretion stimulation [10] -0.8% | inhibition of viability [11] 6% | viability decrease (inhibition) [12] 20.4% | viability decrease (inhibition) [13] -2.35% | inhibition [14] 4.58% | remaining NAD [16] 10 nM | luciferase signal [17] 96 AU | log fold change Tl+ flux (F380Y) 0.0321
0.3%: nuclear beta-catenin stimulation ([6]; stimulation, at 2 µM)

COc1cc([C@@H]2c3cc4c(cc3[C@H](O)[C@H]3COC(=O)[C@H]23)OCO4)cc(OC)c1OC
inactive: parasite load remaining [1] 94.8% and 112% and 73% | fluorescence ratio [2] 1.01 | inhibition [3] -0.45% | inhibition [4] 1.05% | fluorescence ratio [5] 1.03 | insulin secretion stimulation [7] 1.25% | GLP1 secretion stimulation [10] 2% | viability decrease (inhibition) [12] 49.9% | inhibition [14] 10.7% | fold change [15, 20] 1.05 and 1.04 and 0.981 | z-score [18, 24] -2.59 | remaining NAD [16] 10 nM | luciferase signal [17] 92 AU | log fold change Tl+ flux (F380Y) 0.0196
0.525 and 0.993 and 1.97: fold change [15, 21]
2300 and 1910 and 1870: cell count [15, 22]
active: nuclear beta-catenin stimulation ([6]; at 10 µM) 81% | viability decrease [8] 102% | tube area decrease [9] 109% | inhibition of viability [11] 73.1% | viability decrease (inhibition) [13] 64%
1.94: z-score [18, 25]
77%: nuclear beta-catenin stimulation ([6]; stimulation, at 2 µM)
107% and 103% and 113%: viability [1]
2200 and 1830 and 1900: cell count [15, 23]
